Hits are enriched below; roughly 2.4% of the tested compounds scored in any of these assays.
Nrf2 inh: blocks Nrf2 signaling; A549 ARE-Fluc reporter, luciferase luminescence, 18-24 h; Potency, µM (top dose mostly 46 µM), without a hit: at the highest dose activity change, negative = inhibition, hits mostly inhibitors; hit rate 2.1% among 360,000; AID 504444; also: % is scaled to controls: 0 for no effect and ±100 for the full control effect; nearly all actives have a fitted effect of over 60% in size
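Nrf2 function is reported as luminescence of an ARE-controlled luciferase in A549 cells. Compounds were tested at several concentrations, and a CellTiter-Fluor read on the same wells flagged cytotoxicity.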
Epigenetic derep: regulators of epigenetic silencing causing reporter derepression in mouse cells | murine LDR cells, GFP reporter derepression, 30 h | hit rate 0.2% among 280,000 | Potency, µM (top dose mostly 53.9 µM), for inactives: at the top dose GFP activation, hits mostly activators; also: % of control where 0% means no effect; nearly all actives have a fitted effect of over 60% in size
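GFP-positive cell count by laser-scanning cytometry (objects 20–120 um) after 30 h, 37 C compound exposure of murine LDR cells; reporter is CMV-GFP integrated at a silenced locus, inducible by HDAC or DNMT inhibitors.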
Nrf2 activator: activators of Nrf2 (ARE) signaling; AREc32 ARE-luciferase reporter (MCF7-derived line), luminescence, 24 h; hit rate 0.31% among 410,000; Potency, µM (highest dose often 46.1 µM), for inactives: top-dose activation, most hits filed as activators; also: % of control where 0% means no effect; nearly all actives have a fitted effect of over 65% in size
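Luminescent ARE reporter assay in AREc32_Fluc cells: overnight plating at 37 deg C, 24 hr compound incubation, Steady-Glo added, 30 min RT before reading.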
PINK1 expr mod: PINK1 expression modulation. PINK1 immunofluorescence, high-content cytometry, 24 h. Potency, µM (highest dose often 76.6 µM), for inactives: top-dose activation (PINK1 increase), most hits filed as activators. hit rate 0.2% among 410,000; active = well fitted activation curve with a large enough effect; inconclusive = small, poorly fitted or top-dose-only effect; cell line not stated here; also: % of control where 0% means no effect; nearly all actives have a fitted effect of over 65% in size
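A stable cell line was treated with compounds at 5 concentrations for 24 hours, with CCCP as control. PINK1 levels and mitochondrial localization were measured by immunofluorescence with mitochondrial, cell and nuclear markers after fixation, read by laser-scanning cytometry.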
A549 tox: kills or reduces viability of A549 cells in Nrf2 counter-screen; hit rate 0.16% among 390,000; A549 ARE-Fluc cells, CellTiter-Fluor viability, 18-24 h; Potency, µM (series often up to 46 µM), for inactives: at the highest dose activity change, negative = cytotoxicity, usual class: inhibitors; also: % is scaled to controls: 0 for no effect and ±100 for the full control effect
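A549 ARE-Fluc cells in 5% FBS OPTI-MEM, 5000 cells/well, rested 2 h then exposed to compounds in concentration-response for 18-24 h at 37 °C. Viability by CellTiter-Fluor fluorescence (Ex 405/Em 525) after 30 min; luciferase luminescence (BugLite, 15 min, RT) read afterwards.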
The depositor's hits bear a star; ? = inconclusive; · = no result given; [ ] = another dose, or the depositor's remark. Unless noted, calls follow the shape of the dose curve; as a rule, active = well fitted curve in the direction sought with a large enough effect; inconclusive = small, poorly fitted or top-dose-only effect, or another doubt; inactive = no such curve, though single readings can be large; an effect the other way counts as inactive or inconclusive. Potency is read from the fitted curve at half-maximal effect.

SMILES | Nrf2 inh | Epigenetic derep | Nrf2 activator | PINK1 expr mod | A549 tox
CN(C)CCCNC(=O)c1ccc(Cc2nc3ccccc3[nH]2)cc1 | · | -2% | · | · | ·
O=C(CN1Cc2ccccc2OC(c2ccccc2F)C1)NC(c1ccccn1)C(F)(F)F (stereo unspecified) | · | · | · | 1% | ·
O=c1c(-c2nnc(SCc3ccc(Cl)cc3)o2)cccn1Cc1ccccc1 | 21µM* | 1% | 0% | 15%[38.3 µM] | ?
CN(C)c1ccc(NC2=C([N+](=O)[O-])CS(=O)(=O)C2)cc1 | 4% | 16µM* | ? | 2%[38.3 µM] | -10%
COc1ccc(/C=C2\SC(=N)N(c3nccs3)C2=O)cc1OC | ? | ? | ? | 12% | -24%
Cc1ccc(-n2c(Cc3cccs3)nnc2SCC(=O)Nc2ccc(F)c(F)c2)cc1 | 23µM* | 1% | 3% | -3%[38.3 µM] | -14%
CCOc1ccc(CN(CCc2ccc3c(c2)OCO3)Cc2cc(OC)cc(OC)c2)cc1 | 20% | -1% | 1% | 2% | 2%
COc1ccccc1N1CCN(C(=O)C2CCN(S(=O)(=O)c3ccc4c(c3)CC(C)N4C(=O)C3CC3)CC2)CC1 (stereo unspecified) | 26µM* | · | 0% | 2% | -5%
O=c1nc2c(O)cccn2c2c1c(=O)[nH]c1ccccc12 | 13% | -1% | 5.6µM* | 16% | -8%
CCN(CC)CCn1c(-c2ccccc2)nc2c(NCCOC)nc(C)nc21 | · | 1% | · | · | ·
Cc1occc1C(=O)N/N=C/C(Br)=C\c1ccccc1 | ? | 4% | 14µM* | 2% | 1%
O=C(NCc1ccc(Cl)cc1)N1CCN(Cc2ccccc2)CC1 | 23µM* | · | 0% | 0% | -15%
COc1ccc(C=CC(=O)c2ccc(OC)c(OC)c2O)cc1OC | -14% | · | 21% | -3% | -1%
O=C(c1ccccc1)N1CCN2C(=O)c3ccccc3C12c1ccc(Cl)cc1 (stereo unspecified) | 13µM* | -3% | 0% | 15% | -5%
O=C(CSc1nc2ccccc2n1Cc1ccccc1)N/N=C/c1ccco1 | 8.2µM* | -9% | ? | 0%[38.3 µM] | -18%
COc1cc2c(C#N)c(N3CCN(C)CC3)nc(N)c2c(N)n1 | · | 0% | · | · | ·
N#Cc1c(-c2ccc(F)cc2)cc(-c2cccnc2)nc1N | 10% | 1% | 0% | 16% | -2%
CCCSc1nc2c(cnn2-c2ccccc2)c(=O)[nH]1 | ? | 0% | 0% | 2% | -5%
N#Cc1ccc(OCC(O)CN2CCN(c3ncc(C(F)(F)F)cc3Cl)CC2)cc1 (stereo unspecified) | 18µM* | · | 3% | 7% | -14%
COc1ccc(NC(=S)Nc2ccc(Oc3ccccc3)cc2)cc1 | 23µM* | -3% | -1% | 4% | -1%
CC(C)Cn1c(=O)c2c(nc3n2CCCN3Cc2ccccc2)n(C)c1=O | 12µM* | · | 3% | 0% | 7%
COc1cc(/C=C(/C#N)c2ccccc2)ccc1Oc1ccc([N+](=O)[O-])cn1 | 15µM* | -1% | 2% | -8%[38.3 µM] | ?
Cc1nn(Cc2ccccc2)c(C)c1C(=O)OCC(=O)c1cc(C)n(CC(F)(F)F)c1C | 16µM* | 0% | 1% | -1% | -9%
CCc1cccc(C)c1NC(=O)CCCn1nc(C)c2sc3ccccc3c2c1=O | ? | 6% | 0% | 0% | 6%
Cc1cc(C)c(NS(=O)(=O)c2ccc3c(c2)CC(C)N3C(=O)C2CCC2)c(C)c1 (stereo unspecified) | 21µM* | 0% | 0% | 2% | -5%
SMILES | Nrf2 inh | Epigenetic derep | Nrf2 activator | PINK1 expr mod | A549 tox
CC(C)Cc1nnc(NC(=O)CCC(=O)N2CCN(Cc3ccc(F)cc3)CC2)s1 | ? | · | -2% | -1% | -5%
O=C(COc1ccc(C(=S)N2CCCC2)cc1)Nc1ccccc1C(F)(F)F | 23µM* | · | 3% | 5% | ?
CC1=C(C(=O)OCc2ccc3c(c2)OCO3)C(c2ccc(O)c([N+](=O)[O-])c2)NC(=O)N1 (stereo unspecified) | ? | -4% | 0% | 2% | -9%
Cc1cc(C)c2c(-n3cccc3)c(C(=O)NCCc3ccccc3)sc2n1 | 0% | 14% | 0% | 0% | 11%
Cc1ccc(Cn2c(SCC(=O)N/N=C/c3ccc(C)o3)nc3ccccc32)cc1 | -14% | -1% | 9% | 2% | -1%
Cc1ccccc1OCC(=O)NCC(=O)OCc1cccc2ccccc12 | -2% | · | · | 2% | 0%
Cc1ccc2nc(-c3ccc(O)cc3)oc2c1 | 6.5µM* | · | 0% | -1% | 1%
Cc1ccc(C)c(N2CCN(C(=O)C3CCN(c4nc(-c5ccc(C(C)C)cc5)no4)CC3)CC2)c1 | · | 9% | -6% | 1% | ?
CN(C)c1cc2c(cc1NC(=O)c1ccc(F)cc1)n(C)c(=O)n2C | -12% | -1% | 5% | 0% | 11%
COC(=O)[C@]1(C)CCC[C@@]2(C)C3CC[C@@]4(C)C[C@]3(CCC21)CC(=O)N4Cc1ccc(OC)cc1 (stereo partly specified) | 15µM* | · | 0% | 17% | -7%
CC1=C(C(=O)OC2CCCCC2)C(c2cccc([N+](=O)[O-])c2)NC(=O)N1 (stereo unspecified) | ? | · | 0% | 1% | 11%
COC1C(O)C(CO)OC1n1c(Br)nc2c(=O)[nH]c(N)nc21 (stereo unspecified) | · | 0% | · | 0% | ·
COc1ccccc1N1CCN(CC(=O)Nc2nccs2)CC1 | -3% | · | -1% | -1% | -4%
Cc1cc(C(F)(F)F)c(C#N)c(SCC(=O)Nc2nc3cc(Br)ccc3s2)n1 | ? | -3% | 5% | 14µM* | ?
CCOc1ccc(CN(C)Cc2cc(=O)oc3c(C)c(C)ccc23)cc1OC | 16µM* | · | 3% | 3% | -16%
CC(=O)N1CCC[C@H]1C(=O)N1CCc2c(cnc(C)c2CNC(=O)/C=C/c2cccs2)C1 | · | · | · | 0% | ·
O=C(c1cccc(F)c1)N1CCN(c2cc(N3CCCCC3)c(F)cc2[N+](=O)[O-])CC1 | 21µM* | -1% | 0% | 2%[38.3 µM] | ?
CCOc1ccccc1CNC(=O)c1cccc(NC(=O)c2nsc3ccccc23)c1 | · | -2% | 4% | -1% | 2%
CNC(=O)Oc1ccc2c(c1)C1(C)CCN(C)C1N2C (stereo unspecified) | · | 3% | · | · | ·
CC(CCc1ccccc1)NC(=O)c1ccc(C(=O)NC(C)CCc2ccccc2)cc1 (stereo unspecified) | 12µM* | 0% | 0% | 1% | ?
CCS(=O)(=O)N1CCN(c2ncnc3sc(C)c(C)c23)CC1 | -13% | 0% | -1% | 0% | 2%
CN(C)c1ncc2nc(-c3cccs3)c(=O)n(-c3ccccc3)c2n1 | · | · | · | 40µM* | ·
Cc1ccc(O)c(NC(=S)NC(=O)/C=C/c2ccccc2)c1 | -1% | · | 11µM* | 3% | -4%
NC(=O)N/N=C/c1ccc(-c2ccc([N+](=O)[O-])cc2)o1 | 9% | -3% | 5% | 1% | -4%
Cc1ccc(C(=O)Nc2cccc(-c3nc(CNC(=O)[C@@H]4C[C@@H](C)NC(=S)N4)c(C)o3)c2)s1 | · | · | · | 1% | ·
Nc1c(C(=O)c2ccc(Br)s2)oc2ccccc12 | -32% | 1% | 3.2µM* | 1% | -2%
